Among all 53,000 sequences or so, about 3,700 (7%) were called active. The full list was thinned out, with actives kept by preference. Unmarked numbers belong to inactive results.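 How the source made its calls: active means gene knockdowns whose robust z-score for IL-1 alpha signal is at least 2 or at most -2, so actives lie on both sides; inactive means the rest.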

A short description of the test: Components of the Cytosolic LPS Sensing Pathway: Gene Identification via Genome-wide siRNA Screen. The conditions noted are these: RAW264.7 macrophages, IL-1a HTRF, actives lie on both sides, screened at 100 nM (by protocol), cells primed 5 h with Pam3CSK4 first. An excerpt:
Non-canonical inflammasome activation by cytosolic LPS is a critical component of the host response to Gram-negative bacterial infection, however we lack a comprehensive understanding of the cellular processes that control this pathway. Here we describe a genome-wide siRNA screen to identify genes regulating the mouse macrophage IL-1 alpha response to cytosolic LPS.
RAW264.7 cells were maintained in complete DMEM media, comprising DMEM with 4.5 g/L glucose, 10% FBS (Gemini Bio-Products, West Sacramento, CA), 2 mM Glutamine (Lonza) and 20 mM HEPES (Lonza), hereafter complete DMEM.
The RNAi screen was conducted in 384-well format using the Ambion Silencer Mouse Genome siRNA Library (#4391425), which consists of three unique, nonoverlapping, nonpooled siRNAs for each of 17,000 gene targets. siRNA reagents ([…]) were stamped into 384-well white flat-bottom microplates (Corning, 3570) using a Velocity11 VPrep liquid handling system (Agilent) integrated into a BioCel robotic platform (Agilent) in columns 1-22, leaving columns 23-24 empty for negative (Ambion, Negative control #1) and positive (mouse Casp4) controls, respectively. The median value of each plate's negative control column was used to normalize sample wells, and the positive control was used to assess transfection efficiency and assay performance.
Lipofectamine RNAiMAX Transfection Reagent ([…]; Invitrogen) was added in […] serum-free, antibiotic-free media to plate wells using a Thermo Scientific Matrix WellMate and Microplate Stacker. Plates were incubated for 45 min at room temperature to allow for the sufficient formation of siRNA-lipid complexes. Cells were seeded at a density of 1x10^4 cells per well in 20 microL media containing 20% (vol/vol) FBS without antibiotics. The final concentration of siRNA in each well was 100 nM. Cells were cultured for 48h at 37 degrees C in 5% CO2 before addition of […] of TLR ligand Pam3CSK4 for 5 hours. The medium was then removed, replaced with […] growth media and cell were transfected with […] of LipidA and TransIT-TKO (Mirus) for 24 hour. At the end of the LipidA treatment, […] of supernatant was transferred to a 384 Greiner Bio-one non-binding low volume plate and […] of IL-1a HTRF reagent (Cisbio, 62MIL1APEH) was added and incubated at room temperature overnight. The plates were read on an EnVision plate reader (PerkinElmer). Cell viability was measured by adding 20ul Cell Titer Glo to the original plate and running a luminescence read on the EnVision. The quantified IL-1a signal for each siRNA gene-targeted well was divided by the median of the negative control wells and multiplied by 100 to achieve a negative control normalized value for each well/siRNA. This normalized value was then used to generate a robust z-score by first taking the log of each value and then by subtracting the median and dividing by the […].
(In general: Time-resolved FRET reads energy transfer from a long-lived donor to a nearby acceptor.)
With “GGAACUGAAUGCGGAAUUCTT against Chil1”, the z-score is 0.261.

On to CGGUCAUUAAAACUUACAGTT against Hells, for which the z-score was 2.69 (active).

In the case of GGUACAAAGCCAUUGUACGTT against Grpr, the z-score was -0.381.

On to GCUUUAUUGACACGACCCGTT against Rbm19, for which the z-score was 0.184.

Take GGAUGUUAAAAUUGCCCUGTT against Olfr911-ps1: the z-score was 0.896.

As to “CGGGUUUCAUUAUUAUUCCTT against Foxa1”, the z-score was -0.352.

In the case of CCCAGAACGGGAUGAUUCUTT against Trex2, the z-score is 2.77 (active).

On to GGACUAUUUGGAAACCUCCTT against Olfr1366, for which the z-score is -0.304.

As to CGUUGUUUAUUCCAAAGAGTT against Runx1, the z-score was 0.44.

Consider GGACAAGCUGAGGUGAAAATT against Maats1, for which the z-score was -1.08.

As to GCCACAGGAUGCUAGCAAATT against Bex2, the z-score is 0.282.

For CCAGUUGUGCAAUCAACAATT against Fam98c, the z-score is -0.367.

For GCCCUUAUGGACGAAAUUUTT against Ang2, the z-score was 0.0523.

Regarding GGUCUUUGAAUGGAACAAUTT against Aldh7a1, the z-score was -1.04.

Take GGAGUGAAGGUUCAGAUCCTT against Asic2: the z-score is 3.1 (active).

As to GGGCAACCUGUCACAUUAUTT against Spam1, the z-score is 1.16.

Turning to GGAUGUUGGUACUUUUUGATT against Pwp1, the z-score is -0.254.

In the case of GCCCAGUCAAGACUAUUCGTT against Csnk2b, the z-score is 1.58.

Consider GGUGCAUUUAUGUAUUUCCTT against Olfr916, for which the z-score was -1.76.

CCCGCUAUUACGUUUUUCUTT against Mtarc2: the z-score was -0.498.

On to ACUAGACUGAACUACCUGATT against Aim2, for which the z-score was 0.137.

Consider CCUAGGUUUGAAGACUCCCTT against Asphd2, for which the z-score is -2.03 (active).

GCACUUCAGUUUACAAAACTT against Mier3: the z-score is -0.891.

For the sequence GGAGAACGUGGUACAAAGUTT against Sncg, the z-score is -1.27.

As to GCUACCUCUGACGACCAAGTT against Slc23a3, the z-score was 1.11.

For the sequence GCGUGCUUAUGAACAUAGUTT against Spen, the z-score was 2.02 (active).

For GGAAGUCUCUAUCCUGAACTT against Prss50, the z-score is -0.24.

On to GGAACAAGCAAGUCAAACATT against Olfr770, for which the z-score was 2.24 (active).

Take GGGACACCCUUUGAAGAUGTT against Ube2b: the z-score was -0.314.

GGUGCUGGUGGAUGAACUATT against Nags: the z-score is -1.5.

GGUUUGAAUUCAAGUUCAUTT against Klhl5: the z-score was 0.616.

With GGCCUUUGAGGUCUACAUATT against Icam2, the z-score was 0.323.

For GCCUUUAAUCAACCCAAGATT against Scd1, the z-score was -0.728.

Take GCCGUCAGACAAGGAGGAATT against Magi1: the z-score was 2.43 (active).

As to GGGAAAGGGUUUUUUAUUCTT against Slc1a1, the z-score is -0.177.

GCACCUGAGAAGCUCAUUGTT against Chil5: the z-score was -1.96.

Consider GGUGGCUCAGAAAUCCUAUTT against Rbpjl, for which the z-score is -0.206.

For the sequence GGAGCAGACGAUAUGCAGATT against Copb2, the z-score was 0.559.

For GGCUGAACAGGCAUGAUCATT against Rpap1, the z-score was -3 (active).

For GCUUACCCUGACUCCAAUUTT against Dhx33, the z-score is -1.76.

With GCGGCUCUUACGAGGUUUATT against Upk3a, the z-score is 0.024.

As to GCCCAAGAAUGUGCCUUAUTT against Olfr1278, the z-score is -0.578.

In the case of GCUGACCAUUUUGAUGCCCTT against Adi1, the z-score was -0.0381.

Take CCUGCAUACGAAGUACAUATT against Bsg: the z-score is 2.75 (active).

Regarding GGAGCUGUUUUCUGUGAAGTT against Mrps2, the z-score is 0.0283.

Regarding GGACAGCUCUCUUUAGUCUTT against Erf, the z-score is -1.78.

Regarding GGCCCAGCAAAAAAAGAAGTT against Usp46, the z-score was -0.397.

For the sequence GGUAUUUAAUGGAAGCCUGTT against Acp7, the z-score is -0.537.

For CCGCUACCUUAAGCACCUATT against Terf2ip, the z-score was 0.231.

Turning to CCAAGAUAGUCCCUAUCCCTT against Scamp3, the z-score is 0.346.

As to GGGACUGAGGACUACAUUCTT against Eif1b, the z-score is -1.17.

With GGAGAAAAUAAGCUGGUAGTT against Slc35f1, the z-score is 3.42 (active).

Turning to GAUAAUGACCAGGCUACCATT against Magea7-ps, the z-score was 0.069.

Consider CCAUCUGGACUUCAGUUUUTT against Rap1gap2, for which the z-score is 0.901.

Turning to GGAAAUUCUGGCAUAAAUUTT against Cd86, the z-score is -0.732.

As to CCACUUCUACAUACUUAAUTT against Plau, the z-score is 0.62.

For the sequence GAUGAAAGCUACAAUGAAGTT against Srpx2, the z-score is 1.67.

For CCAUGCACAAUUACAAGCUTT against Ret, the z-score is -0.000288.

On to CCCUUAUUGCUAGACCUAGTT against Map3k11, for which the z-score was -1.13.

With GUAUGUUCAUAUGGUUUUCTT against Swi5, the z-score was 2.33 (active).

As for GGAAAUUUCAGUCGAACAGTT against Arhgap31, the z-score was 0.333.

In the case of GGCCAACCUGUUCAUCAGCTT against Bdkrb1, the z-score was -0.0817.

For GGCUACAAGUUGGUAAUCUTT against Pnkp, the z-score was 3.36 (active).

For GGAAAAGCUACCUGUGUCATT against Tril, the z-score was -1.88.

As to AUUGCAUUGUAUUCACUUGTT against Psg22, the z-score was 0.777.

Consider GGGUAACAACCAUGUCCGUTT against Pspn, for which the z-score was 1.26.

Turning to GGAAAUGAGUGAAGAUGAATT against Cdk11b, the z-score was -0.186.

GGCAAGAUGCACAAGACUUTT against Cacna1s: the z-score was 2.6 (active).

In the case of GGAUCGAGACAAGGCCAAATT against Fes, the z-score is 3.22 (active).

Turning to GGAAACCAGAAAAACUGAATT against Parg, the z-score is 0.653.

On to GGUCUUUGAGUUAAACCAUTT against Cdc7, for which the z-score was -0.0476.

For GCGUGGACGAAUGGAAACATT against Mapk13, the z-score is -0.942.

On to GGCUAUCAUGAACUUGGAUTT against Gpd2, for which the z-score is -0.57.

As for GGACUGAUUGAUAAAGUCATT against Srp54a, the z-score is -0.458.

In the case of GGAAACAGUAGAAGAUGAGTT against Fam220a, the z-score is 0.151.

On to UGAAUCACCACCCGGAAUGTT against Pcbd2, for which the z-score was 0.41.

On to GGUAAAGACUGGAUGGCUATT against Art5, for which the z-score is 2.14 (active).

GGUGCAAUCGUGUUGAGCUTT against Dap3: the z-score is 1.06.

Take GGACAAAACGUGCAAUAUGTT against Pkdcc: the z-score is -0.188.

Take GGUUGGUGAUGGCACAAACTT against Cct8: the z-score is -0.469.

For GCCGCUUAUAUGUAUCGCUTT against Adipoq, the z-score is 2.54 (active).

Consider GGAUCACAUCGAGAAAACCTT against Utrn, for which the z-score is -1.57.

As to GGAGAAGCCAGGAGUUUACTT against Klk6, the z-score was 1.71.

For CCUAAGUUCCUGAAAAUAUTT against Epha5, the z-score was -0.454.

Turning to “GCAAUAGCAUACCUACCAUTT against Desi2”, the z-score is -0.228.

As for GGACAACAUUAUAGGAAAGTT against Neu3, the z-score is 2.36 (active).

As to GGGAGUGAAUGUUUCACAUTT against Tmem116, the z-score was -1.56.

For GGUUAGCUUCUUAAAACCATT against Adcy10, the z-score was -0.605.

For the sequence GCCCUCACAGCCAGAAUUGTT against Pram1, the z-score was -2.15 (active).

Turning to CGAAGAGAAGUUAUUUGUATT against Mrps23, the z-score was 1.19.

In the case of GGCUGAAAAAUGCUUGAUUTT against Dhdds, the z-score is -1.14.

As to GCUGCACCAUGAAUGAGUCTT against Il4, the z-score was 0.819.

In the case of “GCUACAAUUGGCCUUAUCUTT against Stpg2”, the z-score is -3.03 (active).

For the sequence GCACAACCAAUUACGUGGCTT against Gpnmb, the z-score is -0.149.

Regarding GGAAAUCUAAAAGUCCUCCTT against Il17re, the z-score was 0.2.

CCCUAGUGCAGUGAUAACUTT against 1700016D06Rik: the z-score is 0.938.

Consider GGCCUACAUCAUUCACUCCTT against Olfr64, for which the z-score is -0.384.

On to GGGAUAACCAGUGAAUUUATT against Pcdhb15, for which the z-score is 2.23 (active).

On to GCAUUGUCCGAGGUUUAUUTT against Tspan33, for which the z-score was 0.64.

Regarding GGGUGACCUUUACGUCUUCTT against Reep1, the z-score was 0.0877.

Turning to GGAGUCCUACGUCAAAGAATT against Pigz, the z-score was -0.251.

As for GUUCUCAAGUAUCCCAGGCTT against 1110006O24Rik, the z-score is -0.661.

For the sequence GGCCAUAAAACAUAAGCUATT against Tmem17, the z-score was 0.163.

As to GGUUGUCUUUCUACUCGGGTT against Plpp1, the z-score is 1.37.

GGCUGCCUUGCUGAUUUGATT against Boc: the z-score is 0.762.

On to GGAGAAGAAUUCUUACAGGTT against Fbxo16, for which the z-score was 0.468.

As for GGAGGUAGAAAUAAAUACUTT against Sva, the z-score was 2.01 (active).

On to GACAAAACUCAUUGUUCUUTT against Taf11, for which the z-score was 1.16.
